Epigenetic derep: derepresses silenced GFP reporter in murine cells | 280,000 compounds, 0.2% hits | Potency, µM (series often up to 53.9 µM), for the others: top-dose GFP activation, actives largely listed as activators | AID 1865 | murine LDR cells, GFP reporter derepression, 30 h; also: % of control where 0% means no effect; nearly all actives have a fitted effect of over 60% in size
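GFP-positive cell count by laser-scanning cytometry (objects 20–120 um) after 30 h, 37 C compound exposure of murine LDR cells; reporter is CMV-GFP integrated at a silenced locus, inducible by HDAC or DNMT inhibitors.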
HTT ATP protect: protects HTT-Q103 PC12 cells, measured by ATP. PC12 HTT-Q103 induced, cytoprotection, ATP luminescence, 40 h. Potency, µM (highest dose often 56.4 µM), for inactives: cytoprotection (ATP increase), usual class: activators. 230,000 compounds, 0.14% hits. AID 1471; also: % of control where 0% means no effect; nearly all actives have a fitted effect of over 45% in size
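PC12 cells stably carrying ecdysone-inducible Htt exon 1 (Q103)–GFP were induced with 100 nM tebufenozide (final) alongside library compounds in a dose series. Cytoprotection was scored as retained ATP by ATPlite luminescence.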
Apoferritin bind: candidate novel general anesthetic via apoferritin binding; P02791; apoferritin/1-aminoanthracene competitive binding, fluorescence; Potency, µM (titrated, usually from 77.5 µM), for the others: top-dose activity change, negative = displacement, actives largely listed as inhibitors; 350,000 compounds, 0.074% hits; AID 485281; also: % is scaled to controls: 0 for no effect and ±100 for the full control effect; nearly all actives have a fitted effect of over 20% in size
Target sequence (P02791 2-175 limits assumed): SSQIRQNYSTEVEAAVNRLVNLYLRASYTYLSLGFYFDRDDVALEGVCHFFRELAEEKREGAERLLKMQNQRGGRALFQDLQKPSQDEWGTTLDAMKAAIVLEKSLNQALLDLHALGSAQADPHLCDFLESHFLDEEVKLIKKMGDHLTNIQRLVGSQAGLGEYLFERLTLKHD
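Horse-spleen apoferritin (10 uM) was mixed with 50% saturated 1-aminoanthracene in PBS, exposed to compounds for 10 min at room temperature, and read for fluorescence (ex 380 nm, em 535 nm). Competitive displacement was fitted with a four-parameter Hill equation.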
PINK1 expr mod: PINK1 expression modulation. PINK1 immunofluorescence, high-content cytometry, 24 h. AID 624263. 410,000 compounds, 0.2% hits. Potency, µM (highest dose often 76.6 µM), for the others: at the top dose activation (PINK1 increase), usual class: activators; active = well fitted activation curve with a large enough effect; inconclusive = small, poorly fitted or top-dose-only effect; cell line not stated here; also: % of control where 0% means no effect; nearly all actives have a fitted effect of over 65% in size
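A stable cell line was treated with compounds at 5 concentrations for 24 hours, with CCCP as control. PINK1 levels and mitochondrial localization were measured by immunofluorescence with mitochondrial, cell and nuclear markers after fixation, read by laser-scanning cytometry.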
PTAP TSG101 blk: blocks PTAP/TSG101 interaction to inhibit HIV-1 budding; Q99816; Fluorescence polarization, FITC-PTAP peptide / Tsg101 binding; Potency, µM (top dose mostly 115 µM), for inactives: at the highest dose activity change, negative = inhibition, hits mostly inhibitors; 340,000 tested, under 10 active; AID 493005; active = well fitted inhibition curve with a large enough effect in the main read-out, with a control signal flat, not every such curve was filed as active; inconclusive = small, poorly fitted or top-dose-only effect, or effect the other way, or a change in a side signal; inactive = no such curve, though single readings can be large or run the other way; also: % of control where 0% means no effect
Target sequence (Q99816 whole entry, looked up): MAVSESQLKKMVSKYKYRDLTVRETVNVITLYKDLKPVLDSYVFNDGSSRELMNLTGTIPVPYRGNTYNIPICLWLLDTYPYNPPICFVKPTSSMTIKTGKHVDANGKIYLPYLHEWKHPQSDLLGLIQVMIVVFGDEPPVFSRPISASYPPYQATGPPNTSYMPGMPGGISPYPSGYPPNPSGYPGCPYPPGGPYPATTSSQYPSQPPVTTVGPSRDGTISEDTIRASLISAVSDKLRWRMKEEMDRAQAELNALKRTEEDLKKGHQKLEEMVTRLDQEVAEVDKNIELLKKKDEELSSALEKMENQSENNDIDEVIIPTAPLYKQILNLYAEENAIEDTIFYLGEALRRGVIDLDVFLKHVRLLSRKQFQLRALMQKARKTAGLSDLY
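Fluorescence anisotropy tracks displacement of a FITC-tagged PTAP peptide (50 nM) from the Tsg101 binding domain (10 uM), following a 20 min room-temperature incubation at pH 7.5.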
HttQ103 aggreg: reduces HttQ103-GFP aggregates in PC12 cells; Potency, µM (titrated, usually from 46.1 µM), for inactives: at the top dose activity change, negative = inhibition, actives largely listed as inhibitors; 220,000 compounds, 1.1% hits; AID 1688; PC12 HttQ103-GFP aggregates, Acumen cytometry, 40 h; also: % is scaled to controls: 0 for no effect and ±100 for the full control effect; nearly all actives have a fitted effect of over 60% in size
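PC12 cells with ecdysone-inducible HTT exon1 Q103-GFP, induced by 100 nM tebufenozide, given compounds in a concentration series. GFP aggregates (1–25 um, 6 SD above background) counted in lysates by laser-scanning cytometry, 488 nm excitation.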
* hit, by the source's call; u = inconclusive; x = not tested or not shown; [ ] = dose if it differs, or a comment. This excerpt belongs to a sample that is enriched for hits. Unless noted, calls follow the shape of the dose curve; as a rule, active = well fitted curve in the direction sought with a large enough effect; inconclusive = small, poorly fitted or top-dose-only effect, or another doubt; inactive = no such curve, though single readings can be large; an effect the other way counts as inactive or inconclusive. Potency is read from the fitted curve at half-maximal effect.

SMILES	Epigenetic derep	HTT ATP protect	Apoferritin bind	PINK1 expr mod	PTAP TSG101 blk	HttQ103 aggreg
CCOc1ccccc1C1CC(=O)Nc2cc(OC)c(OC)cc21 (centres undefined)	x	x	-2%	4%	-1%	x
CC1(C)COC(c2ccc(F)c([N+](=O)[O-])c2)=N1	u	17%[10 µM]	-6%	0%	0%	35µM*
COc1ccc(-n2cnc3cc(NCc4ccccn4)ccc32)cc1	0%	-31%	-23%	1%[38.3 µM]	1%	4%
O=[N+]([O-])c1ccc(/C=C/C2=NN(c3ccccc3)C(c3ccco3)C2)cc1 (centres undefined)	0.79µM*	x	-4%	u	10%	u
Nc1[nH]c(=S)nc2nnsc12	x	x	x	2%	x	x
COC(=O)[C@@H]1C[C@@H](NC(=O)c2ccc(C(F)(F)F)cc2)CN1Cc1cccc(O)c1	x	x	x	0%	x	x
O=C(Nc1nnc(C2CC2)o1)c1ccc(S(=O)(=O)N2CCCc3ccccc32)cc1	0%	-17%	-13%	3%	-6%	11µM*
COc1cccc(-c2ccc3c(N)c(C(=O)Nc4ccccc4C)sc3n2)c1	0%	x	213%	0%	x	x
Cc1cc(=O)n2nc(N3CCC(C(=O)Nc4ccc(Br)c(C)c4)CC3)sc2n1	-2%	x	-7%	1%	x	x
NC(=O)c1sc2nc3c(c(-c4ccc(Cl)cc4)c2c1N)CCCC3	-4%	u	-14%	-1%	-3%	-3%
COc1cc2c(cc1OC)C(c1ccccc1)N(C(=O)c1ccco1)CC2 (centres undefined)	0%	-5%	-15%	3%	-9%	3%
Cc1nc2c(-c3ccccc3)c(C)[nH]n2c(=O)c1Cc1ccccc1	-1%	-124%	-17%	0%	-1%	u
CCCSc1nsc(NC(=O)Nc2ccc(F)cc2F)n1	x	x	77%	13µM*	-1%	x
O=C1c2ccccc2C(=O)C1c1ccc(Cl)cc1	x	-24%	u	-1%	x	11%
c1cc2c(cc1C1=NNC(=NC3CC3)SC1)OCCO2	28µM*	-185%	u	-2%	-6%	u
O=[N+]([O-])c1ccc(-c2cc3ccccc3[nH]2)cc1	x	x	x	1%	x	x
CCc1ccccc1NC(=S)N(Cc1ccco1)C(C)c1cccs1 (centres undefined)	1%	-30%	-11%	1%	-4%	4µM*
CC(C)c1ccc(CN2CCC3(CCC(CNC(=O)c4ccn(C)n4)O3)CC2)cc1 (centres undefined)	x	x	x	0%	x	x
COc1cccc(/C=N/Nc2nc3ccccc3n3cnnc23)c1O	1%	-42%[10 µM]	-1%	7%	-4%	8.9µM*
O=C(N/N=C\c1ccccc1O)c1ccccc1O	11%	-71%[1.9 µM]	x	x	x	x
NC(=O)N/N=C/c1c(Sc2nnnn2-c2ccccc2)nc2ccccn2c1=O	2%	4.5µM*	8%	2%	-2%	12%[9.22 µM]
Cc1cc(C(=O)CSc2nc(N)cc(=O)[nH]2)c(C)n1CCc1ccc(F)cc1	0%	-48%	-18%	0%	-9%	u
Cc1ccccc1C(=O)N/N=C/c1ccc([N+](=O)[O-])s1	-1%	-58%	-20%	u	-5%	25µM*
COc1ccc(-c2cccc(C3CC=CC4C3C(=O)N(Cc3ccccc3)C4c3cc(C)ccc3F)c2)cc1 (centres undefined)	0%	-49%[10 µM]	1%	x	x	-36%[9.22 µM]
COc1ccc(S(=O)(=O)NCCSC(C)(C)C)c(Cl)c1Cl	-1%	18%	16µM*	7%[38.3 µM]	-8%	-2%
SMILES	Epigenetic derep	HTT ATP protect	Apoferritin bind	PINK1 expr mod	PTAP TSG101 blk	HttQ103 aggreg
O=C(C(Sc1ccccc1)c1ccccc1)N1CCN(c2ccccc2F)CC1 (centres undefined)	-2%	-58%	-2%	0%	-2%	10µM*
CN(CC(=O)Nc1ccc(Cl)c(Cl)c1)C1CCCCC1	x	x	u	40µM*	-3%	x
NCCCN(Cc1ccccc1)c1ccc(Br)cn1	x	x	x	1%	x	x
O=C1c2ccsc2SCCN1Cc1c(Cl)cccc1Cl	-4%	-99%[10 µM]	u	0%	-3%	22µM*
O=S(=O)(c1cccc(C(F)(F)F)c1)N1CCC(c2cc(-c3cccc4ccccc34)n[nH]2)CC1	1%	-74%	1%	2%	-2%	1µM*
CCc1c(C)nc2ncnn2c1N1CCC(C(=O)Nc2ccc(C)cc2)CC1	-1%	6%[10 µM]	-12%	u	-10%	u
FC(F)(F)c1ccncc1-c1nnnn1-c1ccc(Cl)cc1	0%	14%[10 µM]	32%	1%	-2%	-4%[9.22 µM]
O=S(=O)(Nc1cccc2cccnc12)c1ccc(S(=O)(=O)N2CCCC2)cc1	-1%	0%[10 µM]	-11%	x	-1%	0.79µM*
CCOc1cc(S(=O)(=O)N2CCN(Cc3ccccc3)CC2)ccc1Br	-1%	-1%[0.074 µM]	-1%	0%	1%	11µM*
O=c1cc(-c2ccccc2F)oc2ccccc12	3%	11%[1.9 µM]	4%	-2%	-4%	-24%
CCN1C(=S)SC(=O)C1=C1C=C(C)N(CCO)C(C)=C1	14µM*	-20%	-20%	-3%[38.3 µM]	4%	11%
O=C(N/N=C/c1cccc([N+](=O)[O-])c1)c1c[nH]c2ccccc12	0%	7%[10 µM]	-10%	2%	0%	15%[9.22 µM]
CCCC1C2CN(C(C)C)CC=C2C(C#N)=C(N)C1(C#N)C#N (centres undefined)	1%	-7%	95%	10µM*	-23%	u
c1ccc(Oc2cnc3ccccc3n2)cc1	0%	-3%	u	-2%	-4%	u
O=C(OCC(=O)N1CCCc2ccccc21)c1cncc(Br)c1	-1%	-8%[10 µM]	-3%	1%	0%	26%
O=C(c1ccco1)N1CCn2cccc2C1c1ccccc1 (centres undefined)	-1%	0.89µM*	-7%	5%	0%	-5%
CC(=O)N[C@@H](C)C(=O)NCC1Cc2cccc(-c3ccccc3C(F)(F)F)c2O1 (some centres undefined)	x	x	x	0%	x	x
O=C(N/N=C/c1cc(Br)ccc1O)C(=O)Nc1ccccc1OC(F)(F)C(F)F	4%	-46%	2%	3%[38.3 µM]	-3%	8.9µM*

Screening data from PubChem BioAssay.
